# Reference: PubChem BioAssay AID652128 (Broad Institute, 2013)
# The list shows a part of the results. Results filed as inconclusive are left out. Calls of active or inactive are those of the source.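 How the source made its calls: active means fitted half-maximal concentration for signal loss at or below twice the highest dose tested, in every separate run (actives reach about 64 µM in these data); inconclusive means runs disagree, or flat partial signal loss, or poor fit; inactive means the rest.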
# Experiment: DNA-binding compounds via dye displacement, dose response, artefact control for RAD52 inhibitor project, biochemical, fluorescence polarization, cherry-pick (AID 652128)
# Details: Salmon sperm DNA/acridine orange FP displacement
Structure (SMILES),outcome,AC50
CCN1CCN(CCNC(=O)c2ccc(/C=C3/Sc4ccccc4N(Cc4cccc(C)c4)C3=O)cc2)CC1,inactive,
CCN(CC(=O)Nc1ccc(NC(C)=O)cc1)C(=O)C1CC(=O)N(c2ccc3c(c2)OCCO3)C1 (stereo unspecified),inactive,
COC1=C(N2CCOCC2)C(=O)c2ccccc2C1=O,inactive,
Nc1ncc(CN2CCCC(C(=O)Nc3ccc(-c4ccco4)cc3)C2)cn1 (stereo unspecified),inactive,
CN(C)CCNC(=O)c1ccc(Cl)c2cc3ccccc3nc12,,13.1 µM (active)
CC(=O)Nc1ccc(Nc2c3ccccc3nc3ccccc23)cc1,,7.66 µM (active)
NC(N)=Nc1nc(-c2ccccc2)c2cc(Cl)ccc2n1,inactive,
Cc1c(CCOC(=O)CC23CC4CC(CC(C)(C4)C2)C3)sc[n+]1Cc1ccc([N+](=O)[O-])cc1,inactive,
CN1CCN(c2nc(Nc3ccc(O)cc3)nc3ccccc23)CC1,inactive,
CCN(CC)CCOc1ccc2c(c1)C(=NNC(=O)c1ccccn1)c1cc(OCCN(CC)CC)ccc1-2,,4.27 µM (active)
CN1CCN(CCCNC(=O)c2ccc(/C=C3\Oc4ccccc4N(Cc4ccc(Cl)cc4)C3=O)cc2)CC1,inactive,
CC(=O)Nc1ccc(CNc2nc(NCCN(C)C)nc3cc(-c4ccccc4)sc23)cc1,inactive,
CC(=O)Nc1cc(-c2ccc(N3CCN(C)CC3)cc2)cn2c(-c3cccc(C(=O)N(C)C)c3)cnc12,inactive,
Nc1ccc(OCC(O)C[n+]2ccc(CCS(=O)(=O)[O-])cc2)cc1 (stereo unspecified),inactive,
COc1ccc2[nH]c3c(C)c4cc[n+](C)cc4c(C)c3c2c1,,4.3 µM (active)
CN1CCC(CN)(N2CCN(c3ccccc3)CC2)CC1,inactive,
Cc1ccc(C(=O)N/C(=C/c2ccc(-c3cccc([N+](=O)[O-])c3)o2)C(=O)NCCCN(C)C)cc1,inactive,
Cc1ccc2c(c1)C1CN(C)CCC1N2S(=O)(=O)c1ccc(Oc2ccc([N+](=O)[O-])cc2)cc1 (stereo unspecified),inactive,
O=C1CCC(C(=O)OCC(=O)Nc2ccc(OC(F)F)cc2)=NN1,inactive,
CCN(CC)CCC(c1ccc2c(c1)OCO2)c1c(OC)cc(OC)c2c(-c3ccccc3)cc(=O)oc12 (stereo unspecified),inactive,
Cc1cccc(-c2nc3ccc(C(=O)NCCN4CCN(C)CC4)cc3nc2-c2cccc(C)c2)c1,inactive,
COc1cccc2sc(N(CCCN(C)C)C(=O)C(c3ccccc3)c3ccccc3)nc12,inactive,
COc1ccc(CC(N)c2csc(NC(=O)Nc3ccc(C(C)C)cc3)n2)cc1 (stereo unspecified),inactive,
Cn1ccc(=Nc2ccc(NC(=O)c3ccc(N=c4ccn(C)c5ccc([N+](=O)[O-])cc45)cc3)cc2)cc1,inactive,
C[C@H]1CN([C@@H](C)CO)C(=O)CCCn2nncc2CO[C@@H]1CN(C)C(=O)Nc1ccc(N2CCN(C)CC2)cc1,inactive,
Oc1ccc(N=Cc2sc3ccccc3c2Cl)cc1,inactive,
